The list is not random: actives were taken first. Their share in the collection is about 2.4%.
C diff growth = C. difficile growth inhibition. hit rate 0.25% among 86,000. growth activity, negative = inhibition, % at 16 µg/mL (by protocol). Clostridium difficile clinical isolate growth, OD600, 24 h; stronger effect = lower value. AID 1259249;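 active means mean growth activity at or below -80% and every replicate also at or below -80%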;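 further: 0% = DMSO wells and -100% = levofloxacin 16 µg/mL wells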
Pf Dd2 growth = P. falciparum Dd2 growth inhibition | SYBR Green, 72 h; stronger effect = lower value | activity change, % at 10 µM | hit rate 2.3% among 94,000; in the data active means activity change below about -80%
Numbers without * were called inactive; · = not tested or not shown.

SMILES	C diff growth	Pf Dd2 growth
Cc1ccc(S(=O)(=O)N[C@H]2CC[C@H](CC(=O)NCc3ccc(Cl)c(Cl)c3)O[C@H]2CO)cc1	-0.5	4.4
COc1ccccc1C#Cc1ccc2c(c1)[C@H]1NCC[C@H]1[C@@H](CO)N2	-0.3	-87.0*
C[C@H]1CCCCO[C@H](CN(C)C(=O)Nc2ccc(F)cc2)[C@@H](C)CN([C@@H](C)CO)C(=O)c2cc(NC(=O)Nc3ccccc3)ccc2O1	0.2	-51.0
CN(C)C(=O)c1ccc(-c2ccc([C@@H]3[C@H](CO)N4CCCCN(Cc5cncnc5)C[C@@H]34)cc2)cc1	-2.3	-10.9
O=C(C[C@@H]1CC[C@H](NC(=O)Nc2ccccc2F)[C@@H](CO)O1)NCc1ccc(F)cc1	-2.1	-48.8
CCNC(=O)C[C@H]1CC[C@@H]2[C@H](COc3ccc(NC(=O)NC(C)C)cc3C(=O)N2C)O1	-10.4	1.7
CCCC#Cc1cnc2c(c1)C(=O)N([C@H](C)CO)C[C@H](C)[C@@H](CN(C)C(=O)Nc1ccccc1F)O2	-8.0	-22.6
C[C@@H]1CCCCO[C@@H](CN(C)S(=O)(=O)c2ccccc2)[C@@H](C)CN([C@H](C)CO)C(=O)c2cc(NC(=O)Nc3ccc(C(F)(F)F)cc3)ccc2O1	10.3	-71.3
CN(C)CC#Cc1cccc(-c2nc(C(=O)N3CCN(Cc4ccccc4)CC3)cc3c2[C@@H](CCO)N(S(=O)C(C)(C)C)C3)c1 (some centres not stated)	5.4	-2.7
O=C(CN1CCOCC1)N1CCCCN2[C@@H](CO)[C@@H](c3ccc(-c4ccccc4F)cc3)[C@@H]2C1	-9.7	-1.8
COc1ccc(-c2ccc3c(c2)[C@@H]2[C@@H](CCN2S(=O)(=O)c2ccc(OC)cc2)[C@H](CO)N3)cc1	-0.5	-58.2
O=C(Nc1ccc(F)cc1)N1[C@@H]2CNC[C@H]1C2c1ccc(-c2ccccc2)cc1 (some centres not stated)	59.1	20.3
CCCNC(=O)C[C@H]1CC[C@@H]2[C@H](COc3ccc(NS(=O)(=O)CC)cc3C(=O)N2C)O1	0.1	17.3
C[C@@H]1CN([C@H](C)CO)S(=O)(=O)c2ccc(C#CC3CC3)cc2O[C@H]1CN(C)C(=O)CC1CC1	4.2	-52.8
O=C(Nc1ccc(Cl)cc1)N1[C@@H]2CNC[C@H]1C2c1ccc(/C=C/c2ccccc2)cc1 (some centres not stated)	-97.6*	-39.8
C[C@@H]1CN([C@@H](C)CO)C(=O)c2cccc(NC(=O)Nc3ccc(F)cc3)c2O[C@@H]1CN(C)Cc1ccc(-c2ccccc2)cc1	-93.2*	-66.2
C[C@@H]1CCCCO[C@@H](CN(C)Cc2ccc(C(=O)Nc3ccccc3N)cc2)[C@@H](C)CN([C@H](C)CO)C(=O)c2cc(NC(=O)c3ccncc3)ccc2O1	5.0	-85.5*
COc1ccc2c3c([nH]c2c1)[C@@H](CO)N(Cc1ccc(Cl)cc1)CC31CN(S(C)(=O)=O)C1	-0.6	-33.0
C[C@@H]1CN([C@H](C)CO)C(=O)c2cccc(NC(=O)Nc3ccc(F)cc3)c2O[C@H]1CN(C)Cc1ccc(-c2ccccc2)cc1	-1.7	-8.1
C[C@H](CO)N1C[C@H](C)[C@H](CN(C)Cc2ccc(C(=O)Nc3ccccc3N)cc2)Oc2ccc(NC(=O)Cc3ccccc3)cc2C1=O	5.6	-84.4*
COc1cccc(-c2ccc3c(c2)[C@@H]2[C@@H](CCN2C(=O)C2CCCC2)[C@H](CO)N3)c1	-10.1	-86.3*
C[C@H](CO)N1C[C@H](C)[C@H](CN(C)S(=O)(=O)c2ccccc2)OCCCC[C@H](C)Oc2ccc(NC(=O)Nc3ccc(C(F)(F)F)cc3)cc2C1=O	5.7	-56.6
O=C(c1ccccn1)N1CC[C@@H]2[C@H](CO)Nc3ccc(C#Cc4ccccc4)cc3[C@@H]21	-14.9	2.1
C[C@H]1CN([C@@H](C)CO)C(=O)Cc2cc(NC(=O)C3CCCCC3)ccc2O[C@@H]1CN(C)Cc1ccc(C(=O)Nc2ccccc2N)cc1	13.5	-87.7*
COc1ccc2c3c([nH]c2c1)[C@@H](CO)N(Cc1ccncc1)CC31CCN(Cc2ccc(-c3ccccn3)cc2)CC1	4.1	-90.8*
SMILES	C diff growth	Pf Dd2 growth
C[C@H](CO)N1C[C@H](C)[C@H](CN(C)C(=O)Nc2ccc(F)cc2)OCc2ccccc2-c2c(n(C)c3ccccc23)C1=O	-4.8	-39.2
CC(C)(C)[S@](=O)N1Cc2cc(C(=O)N[C@@H]3CCN(Cc4ccccc4)C3)nc(-c3cccc(-c4cccnc4)c3)c2[C@@H]1CCO	·	-87.8*
CC(C)NC(=O)N(C)C[C@H]1Oc2ccc(NS(=O)(=O)c3ccc(F)cc3)cc2CC(=O)N([C@@H](C)CO)C[C@@H]1C	5.9	22.0
Cc1noc(C)c1NC(=O)Nc1ccc2c(c1)C(=O)N([C@H](C)CO)C[C@@H](C)[C@H](CN(C)C(=O)Nc1ccc(C(F)(F)F)cc1)OCCCC[C@H](C)O2	2.8	-84.1*
COc1ccc2c3c([nH]c2c1)[C@@H](CO)N(Cc1ccccc1)CC31CCN(C)CC1	8.6	-30.0
COc1ccc(S(=O)(=O)N(C)C[C@H]2OCCCC[C@H](C)Oc3ccc(NC(=O)c4ccncc4)cc3C(=O)N([C@H](C)CO)C[C@H]2C)cc1	4.9	-29.0
CCC(=O)N1CC2(C1)CN(Cc1ccccc1Cl)[C@H](CO)c1[nH]c3cc(OC)ccc3c12	9.9	-85.0*
C[C@H](CO)N1C[C@H](C)[C@@H](CN(C)Cc2ccncc2)Oc2c(NC(=O)CCCCCC(=O)Nc3ccccc3N)cccc2C1=O	·	-29.4
COc1ccc(S(=O)(=O)N(C)C[C@@H]2OCCCC[C@H](C)Oc3ccc(NC(=O)Cc4ccccc4)cc3C(=O)N([C@H](C)CO)C[C@H]2C)cc1	7.9	-83.9*
COc1ccc(S(=O)(=O)Nc2ccc3c(c2)C(=O)N([C@H](C)CO)C[C@@H](C)[C@H](CN(C)Cc2ccc(Cl)c(Cl)c2)OCCCC[C@H](C)O3)cc1	·	-84.3*
C[C@H]1CN([C@@H](C)CO)C(=O)Cc2cc(NC(=O)Nc3ccc(C(F)(F)F)cc3)ccc2O[C@@H]1CN(C)C(=O)Nc1ccc(F)cc1	-2.0	-74.0
COc1ccc2c3c(n(C)c2c1)[C@@H](CO)N(C(=O)C1CCOCC1)CC31CCN(C(=O)Nc2cccc(F)c2)CC1	-1.5	-72.5
O=C(NCC[C@H]1CC[C@H](NC(=O)c2cnccn2)[C@@H](CO)O1)Nc1ccc(Cl)cc1	-4.1	8.6
CC(=O)N[C@H]1CC[C@H](CCNC(=O)Nc2ccc(C(F)(F)F)cc2)O[C@H]1CO	-94.9*	9.2
C/C=C/c1ccc([C@H]2[C@@H](C#N)N(c3nc(CC)cs3)[C@@H]2CO)cc1	1.8	-46.8
CCCNC(=O)C[C@@H]1CC[C@H]2[C@H](COc3ccc(NC(=O)CC)cc3C(=O)N2C)O1	0.0	5.3
COc1ccccc1NC(=O)N[C@H]1CC[C@H](CCNC(=O)c2ccc3c(c2)OCO3)O[C@@H]1CO	·	-4.1
COc1ccc2c3c([nH]c2c1)[C@H](CO)N(Cc1ccccc1)CC31CN(C(C)=O)C1	-2.3	-72.6
C[C@H]1CN([C@@H](C)CO)C(=O)c2cc(NC(=O)CCC(F)(F)F)ccc2O[C@@H]1CN(C)Cc1ccc(C(=O)Nc2ccccc2N)cc1	10.0	-85.8*
C[C@@H]1CN([C@H](C)CO)C(=O)c2cccc(NC(=O)c3ccc(-c4nccs4)cc3)c2O[C@H]1CN(C)Cc1ccc(C(=O)O)cc1	1.3	-23.7

Assay outcomes (PubChem BioAssay)
